PubChem BioAssay (NCATS)
Unmarked numbers belong to inactive results. How the calls were made is not given here.
Potency means the concentration at half of the fitted maximal effect.

What follows are compounds tested on HIV-1 nucleocapsid protein NCp7 (binding to TG oligonucleotide) (assay: HIV Nucleocapsid (AID 346;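 further: potency is for inhibitors that block NC binding and lower polarization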)). Conditions: HIV-1 NC / fluorescein-TGTGTGTG probe, fluorescence polarization.
Method in brief: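 10 nM TG4xF probe with 100 nM nucleocapsid protein in high-salt Hepes pH 7.5 (250mM NaCl) containing 1uM ZnCl2 and reducing agents. Compound inhibition of binding was read as fluorescein polarization after 1 hr at room temperature.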
Compound `CN(C)Cc1ccccc1-c1cncnc1NC1CC1` has a Potency of over 20 µM.
For `O=C(c1ccco1)N1CCC2(CC1)CN(c1ccc(-c3ccccc3)cc1)C2`, the Potency was over 20 µM.
Compound `Cc1ccccc1-c1cc(NCc2cccnc2)ncn1` has a Potency of over 20 µM.
With `COc1ccc(CNc2cc(-c3ccccc3Cl)ncn2)c(OC)c1` the Potency was over 20 µM.
With `COc1ncc2ncc(=O)n(Cc3cccs3)c2n1` the Potency was over 20 µM.
With `CN1CCN(c2ncc3ncc(=O)n(Cc4ccc(F)cc4)c3n2)CC1` the Potency was over 20 µM.
`CN1CCN(c2ncncc2-c2ccoc2)CC1` was tested, and the Potency was over 20 µM.
Compound `COc1ccc(-c2nc3cnc(OC)nc3n(CCc3ccccc3)c2=O)cc1` has a Potency of over 20 µM.
Work on `c1ccc(-c2cccc(N3CC4(CCNCC4)C3)c2)cc1` yielded a Potency of over 20 µM.
`COc1ccccc1CCn1c(=O)c(-c2ccc(Cl)cc2)nc2cncnc21` gave a Potency of over 20 µM.
In the case of `CN1CCN(c2ncc3ncc(=O)n(C[C@H]4CCCO4)c3n2)CC1`, the Potency is reported as over 20 µM.
`O=C(c1csnn1)N1CCC2(CCN(Cc3nccs3)CC2)CC1` gave a Potency of over 20 µM.
Compound `O=c1c(-c2ccc(F)c(F)c2)nc2cncnc2n1Cc1ccccc1` has a Potency of over 20 µM.
For `COc1ccc2[nH]cc(CCNc3ncncc3-c3cccnc3)c2c1`, the Potency was over 20 µM.
`COc1ccccc1-c1cncnc1Nc1ccc(F)cc1` showed a Potency of over 20 µM.
In the case of `O=C(Oc1ccccc1)N1CCC2(CC1)CN(c1ncccn1)C2`, the Potency is reported as over 20 µM.
For `O=C(c1cnccn1)N1CCC2(CCCN(c3ccccn3)C2)CC1`, the Potency was over 20 µM.
`Cc1cnc(CNc2ncncc2-c2cccnc2)cn1` was tested, and the Potency was over 20 µM.
`COc1cccc(-c2ccc3ncnc(NCc4ccc(OC)cc4OC)c3c2)c1` gave a Potency of over 20 µM.
For `Cc1nc2cnc(Oc3cccc(Cl)c3)nc2n(CCC#N)c1=O`, the Potency was over 20 µM.
In the case of `CC(=O)NCCNc1nc(-c2ccc(C(=O)N(C)C)cc2)nc2ccccc12`, the Potency is reported as over 20 µM.
In the case of `COc1ccccc1CCn1c(=O)c(-c2cccc(Cl)c2)nc2cncnc21`, the Potency is reported as over 20 µM.
`COc1cccc(-c2ccc3ncnc(NCc4ccccc4)c3c2)c1` was tested, and the Potency was over 20 µM.
With `N#Cc1cccc(-c2cncnc2NCCc2cnc[nH]2)c1` the Potency was over 20 µM.
`COCC(=O)N1CCC2(CC1)CN(C(c1ccccc1)c1ccccc1)C2` was tested, and the Potency was over 20 µM.
Work on `O=c1c(-c2cccs2)nc2cnc(N3CCNCC3)nc2n1C1CC1` yielded a Potency of over 20 µM.
`COc1cccc(Nc2ncc3ncc(=O)n(C[C@H]4CCCO4)c3n2)c1` gave a Potency of over 20 µM.
`COc1ccccc1-c1nc(N(C)Cc2ccco2)c2ccccc2n1` showed a Potency of over 20 µM.
In the case of `Cc1noc(C)c1C(=O)N1CCC2(CCCN(Cc3ccccc3)C2)CC1`, the Potency is reported as over 20 µM.
`COCCNc1ncncc1-c1c(C)noc1C` gave a Potency of over 20 µM.
`CN1CCC2(CC1)CCN(S(=O)(=O)c1ccccc1)CC2` gave a Potency of over 20 µM.
In the case of `COc1ccc(-n2c(=O)c(-c3ccc(F)cc3)nc3cncnc32)cc1`, the Potency is reported as over 20 µM.
`Cc1nc2cnc(N(C)C)nc2n(CCC#N)c1=O` showed a Potency of over 20 µM.
In the case of `COc1ccccc1-c1cc(-n2ccnc2)ncn1`, the Potency is reported as over 20 µM.
In the case of `O=c1c(-c2ccc(F)cc2)nc2cnc(N3CCNCC3)nc2n1Cc1ccc(F)cc1`, the Potency is reported as over 20 µM.
With `COc1ccccc1CN1CC2(CCN(C(=O)c3cc(C(F)(F)F)cc(C(F)(F)F)c3)CC2)C1` the Potency was over 20 µM.
Work on `FC(F)(F)c1ccccc1-c1cc(NCCN2CCOCC2)ncn1` yielded a Potency of over 20 µM.
Work on `COc1ccc2[nH]cc(CCNc3ccnc(-c4ccccc4C)n3)c2c1` yielded a Potency of over 20 µM.
In the case of `COCCn1c(=O)c(-c2cc(F)cc(F)c2)nc2cnc(N(C)C)nc21`, the Potency is reported as over 20 µM.
In the case of `COc1ncc2nc(CCc3ccccc3)c(=O)n(Cc3cccs3)c2n1`, the Potency is reported as over 20 µM.
